PubChem BioAssay AID2763 (National Center for Advancing Translational Sciences (NCATS), 2010)
Inconclusive results are not listed. The source made the active and inactive calls. Calls come from the whole dose curve; as a rule, active = well fitted inhibition curve with a large enough effect; inconclusive = small, poorly fitted or top-dose-only effect, or effect the other way; inactive = no such curve, though single readings can be large or run the other way.

Assay: Concentration response confirmation VP16 counterscreen for inhibitors of ROR gamma transcriptional activity; note: nearly all actives have a fitted effect of over 70% in size
Conditions: Drosophila S2 Gal4-VP16 UAS-luciferase, luminescence, 20 h; series mostly up to 46.1 µM
In short: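 Luciferase counterscreen: UAS-driven Photinus reporter in S2 cells expressing copper-inducible Gal4-VP16 fusion, 600 cells/well. Induced with copper sulfate (700 uM final) 1 hr after compound, incubated 20 hr at ambient temperature before luminescence detection.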
Potency is the fitted concentration of half-maximal effect.

| Structure (SMILES) | Potency |
| --- | --- |
| O=C(CSCCO)Nc1ccc(C2CCCCC2)cc1 | 9.96 µM (active) |
| CCOC(=O)Cc1nnc(Nc2ccc(C(=O)NC)cc2)c2ccccc12 | inactive |
| O=C1c2ccccc2C(=O)c2c1ccc1c(=O)n(C3CCCCC3)[nH]c21 | inactive |
| Cc1ccc(NC2=C(Cl)C(=O)OC2OC(=O)c2ccco2)cc1 (stereo unspecified) | inactive |
| O=C(CSc1nc2ccc(NC(=O)CSc3nnnn3Cc3ccccc3)cc2s1)Nc1ccccc1 | inactive |
| O=C(NC(=S)Nc1nc(-c2ccccc2)cs1)c1cccnc1 | inactive |
| CCCCn1c(CN2CCN(c3ccccc3)CC2)nc2c1c(=O)n(C)c(=O)n2C | 8.88 µM (active) |
| Cc1ccc(C(=O)O/N=C/c2ccc(N(C)C)cc2)cc1 | inactive |
| C=CCNc1nc(Nc2ccc([N+](=O)[O-])cc2)nc(N2CCCC2)n1 | 19.9 µM (active) |
| CNc1cc(C(F)(F)F)nc(-c2ccccn2)n1 | 8.88 µM (active) |
| COC(=O)c1ccc(OCC(=O)c2ccc(O)cc2O)cc1 | 1.58 µM (active) |
| CC(C)(C)NC(=O)CSc1nc2ccc(NC(=O)CSc3nnnn3Cc3ccccc3)cc2s1 | 12.5 µM (active) |
| O=[N+]([O-])c1ccccc1/C=C/C=N/n1c(-c2ccccc2)n[nH]c1=S | inactive |
| S=c1[nH]nc(-c2ccc(Cl)cc2Cl)n1-c1ccc2c(c1)OCCO2 | inactive |
| Cc1ccccc1C(=O)OC1OC(=O)C(Cl)=C1Nc1ccccc1 (stereo unspecified) | inactive |
| OCCNc1nc2ccccc2n1-c1ncnc2sc3c(c12)CCC3 | 15.8 µM (active) |
| COc1ccc2oc(=O)c(C(=O)Nc3ccccc3C)cc2c1 | 7.91 µM (active) |
| O=C(O)c1ccc(/C=N/n2cc(-c3ccccc3)[nH]c2=S)cc1 | inactive |

| Structure (SMILES) | Potency |
| --- | --- |
| CCOC(=O)C(C(=O)OCC)C(C(=O)OCC)N1CCOCC1 (stereo unspecified) | 3.53 µM (active) |
| COc1ccc(OC)c(NC(=S)N(CCc2c(C)[nH]c3ccccc23)Cc2cccs2)c1 | inactive |
| COc1ccc(C(=O)Nc2cc(-c3ccc(C)cc3)no2)cc1 | inactive |
| Cc1cc(NCc2ccccn2)n2ncc(-c3ccc(Cl)cc3)c2n1 | 0.996 µM (active) |
| Cc1c(CCC(=O)N[C@@H](CC(C)C)C(=O)O)c(=O)oc2cc3oc4c(c3cc12)CCCC4 | 4.99 µM (active) |
| Cn1nccc1C(=O)NC1CCCc2c1cnn2-c1ccc(F)cc1F (stereo unspecified) | 1.58 µM (active) |
| CCOC(=O)c1ccc2nc(Nc3nc4ccc(F)cc4s3)sc2c1 | 25 µM (active) |
| CCOc1cc(C)c(S(=O)(=O)NC2CCCCC2)cc1C | inactive |
| Cc1c(OC(C)C(=O)NCc2cccnc2)ccc2c3c(c(=O)oc12)CCCC3 (stereo unspecified) | inactive |
| CCN(C1CCCCC1)S(=O)(=O)c1ccc(S(=O)(=O)NCc2ccncc2)cc1 | 28.1 µM (active) |
| CCN1C(=O)/C(=C/c2ccc(N3CCCC3)cc2)NC1=S | 9.96 µM (active) |
| O=S(=O)(NCc1ccccn1)C(F)(F)F | 25 µM (active) |
| COc1ccc2nc(N3C(=O)CNC3=S)sc2c1 | 8.88 µM (active) |
| Cc1ccc(S(=O)(=O)NCc2ccncc2)c(C)c1C | 3.97 µM (active) |
| Cc1nnsc1C(=O)NC1CCCc2c1cnn2-c1ccc(C(C)(C)C)cc1 (stereo unspecified) | 22.3 µM (active) |
| O=C(CCCOc1ccccc1)Nc1nc2ccccc2[nH]1 | inactive |
| Cn1nnnc1NCc1ccccc1F | inactive |
| COCCC1CCCCN1C(=O)c1cc(COc2ccc(-n3cncn3)cc2)on1 (stereo unspecified) | 19.9 µM (active) |
